# TIM10 inh = TIM10 yeast growth inhibition. AID 463195. S. cerevisiae TIM10 strain growth, BacTiter-Glo luminescence, 24 h. 330,000 tested, 1.4% active. inhibition, % at 10 µM;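 active means inhibition of 40% or more at the single tested concentration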;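 further: wild-type TIM10 isogenic control strain grown at permissive 25 °C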
# PfHsp90 set2 = inhibits growth of yeast expressing Plasmodium falciparum Hsp90; S. cerevisiae expressing PfHsp90, BacTiter-Glo ATP, 48 h; yeast lacking PDR1 and PDR3 efflux regulators; 310,000 tested, 0.32% active; inhibition, % at 9.4 µM;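 active means every replicate shows inhibition above about 80%, whatever the replicate mean, limit read from the data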;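 further: 0% = DMSO neutral controls and 100% = 20 µM radicicol positive controls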
# tim10-1 inh = tim10-1 yeast growth inhibition; S. cerevisiae tim10-1 ts strain growth, BacTiter-Glo, 24 h; inhibition, % at 20 µM; 330,000 tested, 2.2% active; AID 463190;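 active means inhibition of at least 40%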;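 further: mutant grown at 25 °C; 0% = DMSO wells with yeast and 100% = wells holding no yeast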
# tim23-1 inh = growth inhibitors of tim23-1 mutant yeast | inhibition, % at 20 µM | 330,000 tested, 1.3% active | S. cerevisiae tim23-1 growth, BacTiter-Glo luminescence, 24 h | AID 463212;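 active means growth inhibition of the mutant yeast at or above 50%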;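 further: temperature-sensitive mutant grown at 25 °C; plate controls were DMSO-treated mutant yeast for no effect and medium wells lacking yeast for full effect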
# SKKanGAS inh = SKKanGAS growth inhibition; S. pyogenes SKKanGAS, kanamycin growth, BacTiter-Glo, 6 h; inhibition, % at 7.5 µM; 300,000 tested, 1.3% active;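 active means mean replicate score, as percent of positive control median, at least 50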;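 further: strain carries kanamycin resistance gene driven by streptokinase promoter and grows in 40 µg/ml kanamycin; loss of luminescence reflects streptokinase promoter inhibition or plain growth inhibition; 0% = median of DMSO wells and 100% = positive control at its reference dose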
# Active calls of the source: *; i = inactive; . = no result shown. Most compounds without a hit are left out; they make up all but 4.4% or so of the library.
SMILES,TIM10 inh,PfHsp90 set2,tim10-1 inh,tim23-1 inh,SKKanGAS inh
Cc1ccc(CNC(=O)CN(C)C2=NS(=O)(=O)c3ccccc32)cc1,14.6,23.3,20.3,16.4,.
Fc1ccc(-n2c(-c3ccco3)nc3nc4ccccc4nc32)cc1,-1.1,12.7,12.4,-4.8,-10.0
Cc1cc(C)cc(-n2ncc3c2CCCC3NC(=O)c2cc(C)oc2C)c1 (centres undefined),25.0,-11.1,17.5,22.6,6.7
CC(=O)c1ccc(C(=O)Nc2nnc(-c3ccc(Cl)cc3)o2)cc1,5.3,-1.2,15.6,7.4,91.3*
O=C1NN(c2ccccc2)C(=O)/C1=C/c1ccc(Sc2cccc3ccccc23)o1,28.2,22.6,28.3,25.4,50.0*
O=C(COc1ccccc1)Nc1nnc(-c2ccc(Cl)cc2)o1,11.5,-36.7,19.1,25.2,43.5
CC(=O)c1ccc(NC(=O)CSc2nc(=O)n3cccc(C)c3n2)cc1,-3.4,-23.5,-5.6,19.3,-10.7
c1ccc(-c2csc3ncnc(N4CCc5ccccc5C4)c23)cc1,.,-16.4,.,.,89.2*
O=C(NNC(=O)c1ccccc1OCc1ccccc1Cl)c1csc(N2CCOCC2)n1,25.2,-1.4,20.2,22.9,60.2*
CCN1CCN(Cc2ccc(NC(=O)c3cc(NC(=O)C(=O)c4c[nH]c5ccccc45)cc(OC)c3)cc2C(F)(F)F)CC1,7.0,-9.9,2.5,3.9,98.8*
CCOc1ccc2nc(N3C(=O)/C(=C/c4ccc(Cl)cc4)NC3=S)sc2c1,.,-2.4,.,.,96.2*
O=C(NCCNC(=O)c1cc(OCC(F)(F)F)ccc1OCC(F)(F)F)Nc1cccc(C(F)(F)F)c1,9.4,.,27.1,10.3,2.2
O=C(NC(C(=O)N/N=C/c1cc([N+](=O)[O-])ccc1O)c1n[nH]c(=O)c2ccccc12)c1ccccc1 (centres undefined),-8.5,2.8,13.3,24.5,87.2*
NC(=O)CC(NC(=O)c1ccc(Br)cc1)c1ccc(NC2CCCCCCC2)c([N+](=O)[O-])c1 (centres undefined),14.7,-5.7,3.5,22.5,25.6
O=C(NCc1ccccc1C(F)(F)F)C1CCC(=O)N(CCCc2ccccc2)C1 (centres undefined),2.1,.,18.2,3.5,13.3
CC(/C=C1\SC(=S)N(c2ccc(C(=O)O)cc2)C1=O)=C\c1ccccc1,9.5,-49.9,16.5,18.0,115.7*
Cc1ccccc1N1C(=O)CC(N(O)c2ccccc2)C1=O (centres undefined),6.7,16.4,17.5,18.8,-2.4
COc1ccccc1-c1cn[nH]c1-c1ccc(OCc2ccc(F)cc2)cc1O,21.4,-3.3,11.0,30.1,51.2*
CC(=NNC(=S)N1CC2CCC(CC2)C1)c1cnccn1,.,145.0*,.,.,.
O=C(CCNS(=O)(=O)c1ccc(Br)cc1)NCCc1ccc(Cl)cc1,-10.9,-38.9,-5.3,-11.8,-8.7
Cc1ccc(NC(=O)CSc2nc(O)cc(=O)n2-c2ccc(C)cc2)cc1,10.4,14.6,7.5,12.0,76.6*
Cc1ccc(NC(=O)CN(C)Cc2nc3c(Br)cc(Br)cc3c(=O)[nH]2)cc1,25.2,-14.4,21.4,-32.3,60.5*
O=S(=O)(Nc1ccc(-n2cnnn2)cc1)c1ccc(Cl)s1,-1.8,-11.8,5.4,19.1,.
CCOC(=O)C1CCCN(C(=O)Cn2c(=O)c3cccn3c3cccnc32)C1 (centres undefined),-1.1,8.6,20.4,9.1,-7.9
O=C(c1ccccc1)c1cc(Cl)ccc1N1C(=O)C=CC1=O,.,107.2*,.,.,.
SMILES,TIM10 inh,PfHsp90 set2,tim10-1 inh,tim23-1 inh,SKKanGAS inh
Cc1cccc(OCCn2c(=S)[nH]c3ccccc32)c1,24.9,-2.2,31.4,36.6,-6.3
O=C(Nc1nnc(C2=COCCO2)o1)c1ccc(Cc2ccccc2)cc1,11.4,.,31.6,-69.5,93.3*
CCN1CCN(Cc2ccc(NC(=O)c3ccc(C)c(NC(=O)C(=O)c4c[nH]c5ccccc45)c3)cc2C(F)(F)F)CC1,-4.9,4.9,19.8,19.9,83.0*
COc1ccc(-c2csc3ncnc(N4CCN(c5ccccc5Cl)CC4)c23)cc1,0.9,-24.0,16.1,18.3,55.3*
CCn1c(SCC(=O)NC2CCCCC2)nnc1-c1ccccc1F,-16.3,13.6,-31.0,-9.8,1.8
O=c1cc(-c2ccco2)oc2c1ccc1ccccc12,15.9,-19.1,23.4,-11.8,-8.0
CCCCN(CC)S(=O)(=O)c1ccc(C(=O)Nc2nnc(-c3cccs3)o2)cc1,-2.6,.,33.8,-1.0,97.9*
O=C(Nc1cccc(Cl)c1)Nc1cc(S(=O)(=O)N2CCCCC2)ccc1Cl,12.7,3.4,31.2,12.2,53.6*
O=C(Nc1ccc2ccccc2c1)c1ccc(NS(=O)(=O)c2ccc(Br)s2)cc1,-9.3,-33.6,-6.0,3.8,96.1*
CC1CCc2c(C(=O)Nc3ccccn3)csc2C1 (centres undefined),13.0,8.5,6.8,39.9,8.2
O=C(O)CSCC(=O)N(Cc1ccccc1)c1nc(-c2ccccc2)c(-c2ccccc2)s1,11.1,-14.6,13.4,34.4,94.1*
CCOc1cc(CNC(=O)CCCn2c(=O)c3cccn3c3cccnc32)cc(OCC)c1OCC,6.9,-5.2,16.9,13.7,-6.3
O=C(Nc1ccn(CCCN2CCN(c3ccccn3)CC2)c(=O)n1)OCc1ccccc1,.,9.6,.,.,.
O=C(c1ccc(Cn2c(=O)[nH]c3ccccc3c2=O)cc1)N1CCN(c2ccccn2)CC1,2.0,7.1,-4.1,-2.3,-2.7
COc1cccc(C2CC(c3cccs3)=NN2C(=O)CSc2nc3c(cnn3-c3ccc(F)cc3)c(=O)[nH]2)c1OC (centres undefined),10.8,1.2,16.3,14.7,57.1*
COc1ccc([N+](=O)[O-])cc1NC(=O)C(C)OC(=O)CSC(C)C(=O)Nc1cc(C)on1 (centres undefined),-3.2,.,-0.2,-7.0,-1.8
CN(C)c1ccc(/C=c2\sc3nc(-c4ccccc4)nn3c2=O)cc1,-3.5,.,21.0,-2.7,-5.4
CC1(C)CC(c2nc(-c3ccc(Cl)cc3)cs2)CCS1 (centres undefined),1.2,7.5,13.9,15.2,65.5*
Cn1c(=O)c2c(nc(N3CCNCC3)n2Cc2ccccc2Cl)n(C)c1=O,-5.2,-7.9,0.8,14.6,5.6
O=c1c2c(nc3c(-c4ccc(Cl)cc4)c[nH]n13)CCCC2,20.6,-2.6,21.5,6.7,71.0*
Cc1ccc(C(=O)CN2C(=O)NC3(CCc4ccccc43)C2=O)s1 (centres undefined),9.2,-5.2,-20.7,6.1,.
S=C1SCN(Cc2ccccc2)CN1Cc1ccccc1,2.3,-18.0,11.4,15.9,5.4
C=C(C)COc1ccc(-c2[nH]ncc2Oc2ccccc2OCC)c(O)c1,-5.7,-23.0,30.3,16.3,76.5*
CCOc1ccc(NS(=O)(=O)c2cc(NC(=O)c3ccc(C)cc3)ccc2Cl)cc1,8.3,-7.2,8.6,9.7,60.5*
Cc1cc(/C=N/n2cnnc2)c(C)n1-c1ccc(OCc2ccc(Cl)cc2Cl)cc1,29.0,-1.0,30.9,47.7,122.3*
CC1(C)CC(c2nc(-c3ccc(Br)cc3)cs2)CCS1 (centres undefined),13.9,2.0,21.6,-0.6,-8.4
COc1ccccc1NC(=S)N(Cc1cccnc1)Cc1ccccc1Cl,31.2,6.9,24.0,7.0,6.4
COc1ccc2sc(N(CCN(C)C)C(=O)c3ccc4ccccc4c3)nc2c1,15.1,2.0,12.3,22.8,-6.1
